# Calls of active or inactive are those of the source. How the source made its calls: active means hit-call score of the fitted dose curve at least 0.9, where 1 is the maximum; inactive means score below 0.9.
# Test: BSK_3C_VCAM1: BioMAP Diversity Plus: 3C Assay for Vascular cell adhesion molecule 1 (VCAM1) Biomarker Activity (AID 2282999)
# Conditions: BioMAP 3C HUVEC, VCAM1 ELISA, cytokine-stimulated; actives raise or lower the signal
# Protocol: BSK_3C is a cell-based, multiplexed-readout assay that uses umbilical vein endothelium, a human vascular primary cell, with measurements taken at 24 hours after chemical dosing in a 96-well plate.BSK_3C_VCAM1 is an assay component measured in the BSK_3C assay. It measures VCAM-1 antibody related to regulation of gene expression using ELISA technology.Data from the assay component BSK_3C_VCAM1 was analyzed into 1 assay endpoint. This assay endpoint, BSK_3C_VCAM1, was analyzed with bidirectional fitting relative to DMSO as the negative control and baseline of activity. Using a type of binding reporter, gain or loss-of-signal activity can be used to understand changes in the signaling as they relate to the gene VCAM1. Furthermore, this assay endpoint can be referred to as a primary readout, because this assay has produced multiple assay endpoints where this one serves a signaling function. To generalize the intended target to other relatable targets, this assay endpoint is annotated to the cell adhesion molecules intended target family, where the subfamily is Immunoglobulin CAM.
# The levels of cell surface (or secreted, indicated by the prefix "s") biomarker endpoints were measured by ELISA. Overt cytotoxicity to cells in confluent adherent cultures (all systems other than the BT system) was assessed by measuring total protein levels using sulforhodamine B (SRB) staining in parallel cultures at the time of biomarker measurements, indicated as SRB endpoints. For proliferation assays for adherent cell types, individual cell types are cultured at sub-confluence and relative cell numbers quantified by SRB staining at time points optimized for each system (48 h: 3C and CASM3C systems; 72 h: BT and HDF3CGF systems; 96 h: SAg system). SRB was performed by staining cells with 0.1% SRB after fixation with 10% TCA and reading wells at 560 nm.Viability and proliferation of PBMC (T cells) was quantified by Alamar Blue reduction for the SAg and BT systems. For PBMC viability (referred to as PBMC Cytotoxicity within the assay endpoint names), cells were plated (75,000/well in a 96-well plate) and then chemical samples added for 1 h before addition of activators, SEB and TSST-1 (20 ng/mL final concentration each). Cells were incubated for 90 h. Then, Alamar Blue (20 uL/well) (Invitrogen, Cat DAL1100) was added for 6 h, and the plates were read with a fluorescence microplate reader at 546/580 nm (excitation/emission). For PBMC proliferation, cells were plated and activated as above but incubated for only 16 h prior to addition of Alamar Blue. Plates were read after 6 h.
SMILES,outcome,AC50
CCOP(=S)(OCC)SCS(=O)(=O)CC,inactive,
Cc1cccc(N)c1,inactive,
c1cc2c3c(cccc3c1)CC2,inactive,
O=[N+]([O-])c1ccc(Cl)c(Cl)c1,inactive,
CC(C)(C)c1ccccc1OP(=O)(Oc1ccccc1)Oc1ccccc1,,28.6 µM (active)
O=[N+]([O-])c1ccccc1,inactive,
CCOP(=S)(NC(C)C)Oc1ccccc1C(=O)OC(C)C (stereo not given),inactive,
CCCCN(CCCC)N=O,inactive,
CCOP(=S)(OCC)SCSCC,inactive,
CCCN(CCC)c1c([N+](=O)[O-])cc(C(C)C)cc1[N+](=O)[O-],,25.8 µM (active)
OCC(F)(F)OC(F)(F)C(F)(F)OC(F)(F)CO,inactive,
COC(=O)C(F)(F)C(F)(F)OC(F)(C(F)(F)F)C(F)(F)OC(F)=C(F)F (stereo not given),inactive,
COCCOCCO,inactive,
c1nc[nH]n1,inactive,
CCOC(=O)c1ccccc1C(=O)OCC,inactive,
CCCCCCCc1ccc(O)cc1,,35.1 µM (active)
O=C(O)C(Cl)Cl,inactive,
CCC1(c2ccccc2)C(=O)N=C(O)NC1=O (stereo not given),inactive,
CCOP(=S)(S)OCC,inactive,
Cc1ccc(O)cc1C,inactive,

SMILES,outcome,AC50
CCCCC(CC)COP(=O)(Oc1ccccc1)Oc1ccccc1 (stereo not given),,20 µM (active)
CC(Cl)CN(C)C (stereo not given),inactive,
CCOP(=S)(OCC)SCSc1ccc(Cl)cc1,inactive,
N#Cc1cc([N+](=O)[O-])ccc1N,inactive,
ClC(Cl)c1ccccc1,inactive,
c1ccc2c(c1)sc1ccccc12,inactive,
CCNc1nc(Cl)nc(NC(C)(C)C)n1,inactive,
NC(=O)C(F)(F)C(F)(F)F,inactive,
CC(C)(C)c1ccc(O)cc1,inactive,
CCCCOCCOP(=O)(OCCOCCCC)OCCOCCCC,inactive,
ClC(Cl)=C(c1ccc(Cl)cc1)c1ccccc1Cl,,10.7 µM (active)
CCOP(=S)(OCC)SCn1nnc2ccccc2c1=O,inactive,
N#Cc1c(-c2ccc(Cl)cc2)[nH]c(C(F)(F)F)c1Br,,6.03 µM (active)
OCC(F)(F)OC(F)(F)C(F)(F)OC(F)(F)C(F)(F)OC(F)(F)CO,inactive,
Cc1ccc([N+](=O)[O-])cc1C,inactive,
CC(C)Nc1ccc(Nc2ccccc2)cc1,,8.53 µM (active)
CC(Cl)(Cl)C(=O)O,inactive,
CCN(CC)c1ccccc1,inactive,
CCOS(=O)(=O)OCC,inactive,
O=C(O)C(F)(F)OC(F)(F)C(F)(F)OC(F)(F)C(=O)O,inactive,
